Measurements as given in PubChem BioAssay (NCI).
Compounds without any hit were thinned out: in the full panel of roughly 79,000, 15% have a hit. Unmarked numbers belong to inactive results. Active and inactive are the calls of the source. Cut-off read from the data, not from the text of the source: active = growth inhibition above about 70%; inactive = the rest.

How the values were obtained:
[1] = NCI Yeast Anticancer Drug Screen. Data for the rad50 strain (AID 155);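 note: 0% = growth of vehicle-only cultures of the same strain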; details: S. cerevisiae rad50 strain growth inhibition; at 50.0 µM; hits give high values
Method in brief: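 Inhibition values express reduced yeast growth in compound-treated cultures relative to vehicle-treated controls.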

[2] = NCI Yeast Anticancer Drug Screen. Data for the mec2-1 strain (AID 157); details: S. cerevisiae mec2-1 strain, at 50.0 µM, hits give high values
Method in brief: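 Yeast mec2-1 mutant treated with compound. Readout: growth inhibition vs vehicle controls.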

[3] = NCI Yeast Anticancer Drug Screen. Data for the sgs1 mgt1 strain (AID 161);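 note: 0% = growth of cultures given vehicle only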; details: S. cerevisiae sgs1 mgt1 strain, at 50.0 µM, hits give high values
Method in brief: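 Inhibition of yeast growth, normalised to vehicle-treated controls, is reported for a strain bearing genetic alterations in DNA damage repair.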

[4] = NCI Yeast Anticancer Drug Screen. Data for the cln2 rad14 strain (AID 165);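 note: 0% = growth equal to vehicle treated cultures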; details: S. cerevisiae cln2 rad14 strain, at 50.0 µM, hits give high values
Method in brief: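 cln2 rad14 yeast strain; compound exposure; growth inhibition read vs vehicle controls.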

[5] = NCI Yeast Anticancer Drug Screen. Data for the bub3 strain (AID 167); details: S. cerevisiae bub3 mutant strain, at 50.0 µM, hits give high values
Method in brief: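 Steps: expose the mutant yeast strain to compound; grow alongside vehicle-treated cultures; measure growth; express inhibition against the vehicle cultures.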

[6] = NCI Yeast Anticancer Drug Screen. Data for the mlh1 rad18 strain (AID 175); details: S. cerevisiae mlh1 rad18 strain growth inhibition; at 50.0 µM; hits give high values
Method in brief: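 Yeast w/ defined DNA-repair lesions; compound exposure; growth vs vehicle controls → % inhibition.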

Compound | growth inhibition [1] | growth inhibition [2] | growth inhibition [3] | growth inhibition [4] | growth inhibition [5] | growth inhibition [6]
CC(=O)[CH-]C(=O)c1ccccc1.CC(=O)[CH-]C(=O)c1ccccc1.CCCCCCCCCCCCCCCCCC(=O)[O-].CCCCCCCCCCCCCCCCCC(=O)[O-].[Ti+4] | 11.2% | -11.2% | -6.55% | -9.7% | 2% | -0.45%
Cc1ccc(S(=O)(=O)NC(=O)NCCCS(C)=O)cc1 (configuration not stated) | -3.5% | -6.5% | 6.8% | -7.8% | 2.9% | 10.3%
Cc1c(C2(c3cc(C(C)C)c(O)c(CN(CC(=O)O)CC(=O)O)c3C)OS(=O)(=O)c3ccccc32)cc(C(C)C)c(O)c1CN(CC(=O)O)CC(=O)O | 4.3% | 0.7% | -1.75% | 24.7% | 2.8% | 4.95%
CC(C)CN1CC(=O)N2Cc3ccccc3CN2C(=O)C1 | -28.6% | -10.2% | -17.4% | -4.95% | -1.3% | -2.5%
O=c1[nH]c(Nc2cccc(CO)c2)nc2nc[nH]c12 | 5.35% | -11% | -25.8% | 0.9% | -15.7% | -26.4%
COc1ccccc1C(=O)N/N=C/c1ccc(O)cc1 | 0% | 22.6% | 15.3% | -2.7% | 16.6% | 19.9%
CC(=O)Oc1ccc(OC(C)=O)c([N+](=O)[O-])c1 | 24.1% | 17.2% | -1.65% | -9.75% | 1% | 29.2%
CCNc1nc2c(ncn2C2CC(O)C(COP(=O)(O)O)O2)c(=O)[nH]1 (configuration not stated) | 18.9% | 15.2% | 27.3% | 11.8% | 13.2% | -16.1%
O=c1[nH]c(=S)[nH]c2ncn(C3OC(CO)C(O)C3O)c12 (configuration not stated) | -13.4% | -3.85% | -8.15% | -9.6% | 5.65% | -0.6%
CN1N=C(c2ccccc2O)/C(=C/c2c(-c3ccccc3O)[nH]n(C)c2=O)C1=O | 6.85% | -0.55% | -6.1% | 0.75% | 4.6% | 31.9%
N#Cc1[nH]c(=S)[nH]c1N | 4.1% | -7.85% | 2.6% | 6.05% | 11.8% | -40.8%
CC1CCCC(C)C1O (configuration not stated) | -19.7% | -28.1% | -13.9% | 12.3% | -4.6% | -14.1%
O=C(NN1C(=O)C(Cl)C1c1ccc([N+](=O)[O-])cc1)c1ccccc1O (configuration not stated) | -16.2% | -19.2% | -35.7% | -6.45% | -26% | -20.1%
CCCCCCCCCC(=O)OC | -24.1% | -16.9% | 8.4% | -12.8% | -0.25% | 6.2%
O=C(Nc1ccc(Cl)cc1)c1ccc(C(=O)Nc2ccc(Cl)cc2)cc1 | -12.9% | -26.4% | -20.1% | 5.35% | -6.4% | -24.9%
NC(=O)c1ncnc2nc[nH]c12 | -14.2% | -42.5% | -9% | -29.1% | -20.4% | -10.6%
CSc1nc(NC2OCC(O)C(O)C2O)cc(=O)[nH]1 (configuration not stated) | 7.75% | -0.95% | 10.8% | -2.25% | -13.8% | 1.3%
COC(=O)CCc1onc(Br)c1CCl | 17.8% | 9.05% | -7.55% | 0.35% | 9.95% | 9.5%
CC1(C)CC(=O)c2c([nH]c(=S)c(C#N)c2-c2ccc(Br)cc2)C1 | -37.3% | -13.1% | -27.4% | -11.8% | -8.7% | -42.1%

Compound | growth inhibition [1] | growth inhibition [2] | growth inhibition [3] | growth inhibition [4] | growth inhibition [5] | growth inhibition [6]
Cc1cccc(NC(=O)CCCCCCCCC(=O)Nc2cccc(C)c2C)c1C | -4.8% | 0.7% | -2.3% | -41.4% | -2.05% | 12.2%
NS(=O)(=O)c1cc(C(=O)O)c(O)c2ccccc12 | 9.85% | 3.3% | 1.15% | -23.8% | 6.6% | 15.6%
CCCCS(=O)CC(CO)NC(=O)/C=C/c1c(C)[nH]c(=O)[nH]c1=O (configuration not stated) | 12.9% | 22.8% | 12.8% | 22.1% | -3.25% | 33.9%
CCCCCCCCCCCC(=O)NC(=S)Nc1ccc(C(=O)OCC)cc1 | 29.9% | 31.9% | 57.9% | 1.35% | 29.4% | 45.4%
CC(=O)c1cccc(NC(=O)Nc2ccc(Nc3ccccc3)cc2)c1 | 3.8% | 6.5% | 5.6% | 2.6% | 21.8% | -0.8%
CCCc1cc(=O)oc2c3c(c4c(c12)OC(C)(C)C=C4)O[C@H](C)[C@@H](C)C3O (some centres not stated) | -6.25% | 9.3% | -1.45% | -1.5% | 11.3% | -3.4%
CN(C)CC(CCC(=O)c1ccccc1)C(=O)c1ccccc1 (configuration not stated) | 8.05% | 15.8% | 26.2% | -45.8% | 14.2% | 5.5%
CC1(C)CNC(=O)C2(C=NC(C)(C)CNC(=O)C3(C=N1)CCCO3)CCCO2 (configuration not stated) | -10.2% | -5.6% | -36.2% | -8.55% | -17.6% | -11.2%
Cc1cc(OC(=O)c2ccccc2)cc(C)c1OC(=O)c1ccccc1 | 10% | 2.9% | 0.1% | -6.15% | 7.15% | -6.7%
CC(O)COc1ccc(C(C)(C)C)cc1 (configuration not stated) | 3.25% | -4.2% | -2.45% | -13% | 10.8% | 2.6%
CCOC(=O)/N=[N+](\[O-])c1ccccc1 | 64.5% | 46.9% | 57.6% | 11.9% | 41.5% | 86.8% (active)
Cc1cccc(NC(=S)N(CCC#N)C2CCCCC2)c1 | 1.6% | -2.85% | 14.8% | 7% | 18.6% | 9.85%
Cc1cc(O)c(C(C)C)cc1S(=O)(=O)O | 0.7% | 0.2% | 3.75% | -1.5% | 3.25% | 5.15%
Cc1cc(C2(O)CCCc3ccccc32)[n+]([O-])cc1C (configuration not stated) | -17.3% | -2.9% | -9.4% | -4.8% | 0.75% | 2.75%
S=C(c1ccccc1)N1CCCCC1 | 8% | -1.7% | 0.45% | -23.4% | 16.3% | 4.05%
Cc1c(Cc2c(C)n(C)n(-c3ccccc3)c2=O)c(=O)n(-c2ccccc2)n1C | 9.55% | -1.7% | -0.25% | 13.4% | 9.9% | 9.5%
CCCCC(CC)CCC(C)=O (configuration not stated) | 5.8% | -0.8% | 0.35% | 3.3% | 1.75% | -0.9%
CC(C)(C)CC(C)(C)c1ccc(OCCOc2ccccc2NS(=O)(=O)c2ccc(N)cc2)cc1 | 47.5% | -0.35% | 33.6% | 1.1% | 10.1% | 23.6%
